PubChem BioAssay (NCATS)
Records with an inconclusive call do not appear. Calls follow the shape of the dose curve; as a rule, active = well fitted curve in either direction with a large enough effect (not every such curve was filed as active); inconclusive = small, poorly fitted or top-dose-only effect, or another doubt; inactive = flat fitted curve, though single readings scatter.

experiment: AP1 Signaling Pathway (AID 357); settings: ME-180 (cervical carcinoma) AP-1-bla reporter, EGF-induced, beta-lactamase ratio, 5 h; at 7.69 µM (top of the series) unless noted
In short: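 AP-1-bla ME-180 cells with beta-lactamase reporter under AP-1 response element, stimulated with EC50 EGF; compounds titrated, 5 hours at 37 degrees Celsius. CCF4 read at 460/530 nm ratio; positive and negative modulators judged by AC50.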
% is scaled to controls: 0 for no effect and ±100 for the full control effect.

Activity change, negative = inhibition, inactive:
COc1ccc(C(=O)N2CCC3(CC2)CCN(c2ccncc2)CC3)cc1 14.4%
CC(C)CN1CC2(CCN(C(=O)c3csnn3)CC2)C1 -4.73%
Cn1cccc1C(=O)N1CCC2(CCCN(C(=O)Nc3cccc(F)c3)C2)CC1 -15.3%
O=C(c1cnccn1)N1CCC2(CC1)CCN(c1ccncc1)CC2 15.7%
O=C(c1cnccn1)N1CCC2(CCCN(Cc3ccccc3)C2)CC1 -6.44%
O=C(c1cccc(F)c1)N1CCC2(CCCN(c3ccccn3)C2)CC1 -14%
CN1CCC2(CC1)CCN(C(=O)c1cccc(F)c1)CC2 2.25%
CC(C)CN1CC2(CCN(S(=O)(=O)c3ccccc3)CC2)C1 6.33%
N#Cc1ccc(CN2CC3(CCN(C(=O)c4cnccn4)CC3)C2)cc1 -10.3%
O=C(c1cccc(F)c1)N1CCC2(CC1)CN(c1ccccn1)C2 6.77%
O=C(c1ccncc1)N1CCC2(CC1)CN(c1ccccn1)C2 24.8%
Cn1cccc1C(=O)N1CCC[C@@]2(CCN(C(=O)Nc3cccc(F)c3)C2)C1 -5.32%
CC(C)CN1CC[C@@]2(CCCN(C(=O)c3ccco3)C2)C1 -7.86%
COc1ccccc1CN1CCCC2(CCN(S(=O)(=O)c3ccccc3)CC2)C1 0.799%
COCC(=O)N1CCC2(CCCN(Cc3ccc(C#N)cc3)C2)CC1 12.6%
O=C(c1ccncc1)N1CCC2(CCCN(Cc3nccs3)C2)CC1 -14.3%
